Experimental data: PubChem BioAssay
Values joined by “and” are separate entries in the source; they are usually repeats but may differ in a detail not shown here. Identical values can stand only once. For some assays here: Entries with a potency or affinity are not part of this list. Some compounds were tested as several samples or in several runs, with calls that do not always agree. Active and inactive are the calls of the source. Unless noted, no rule for the calls is given here.

Assays:
[1] = circadian clock period modulators, cell-based, LOPAC library, luminescence reporter (AID 2774); settings: circadian reporter cells, at 7 µM, actives lie on both sides;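 also: values are relative to mean of DMSO wells on each plate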
[2] = system: Aerobactin synthetase IucA (Klebsiella pneumoniae); assay: IucA aerobactin synthetase inhibitors, biochemical, Tocris library, absorbance (AID 1345561); settings: purified IucA enzyme assay, absorbance (OD) read-out; stronger effect = lower value;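 tested at 8 µM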;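 also: 100% = enzyme without compound and 0% = no enzyme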
[3] = viability rescue of complex I mutant cybrids, primary screen, cell-based, galactose medium, ATP luminescence (AID 1645843;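 active = z-score of at least 1.8 in each of two replicates, scored against plate mean and spread of sample wells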;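 also: positive z means more ATP and so rescue of galactose-driven cybrid death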); settings: complex I mutant cybrid cells, 72 h, stronger effect = higher value
[4] = sensitizers of A549 cells to miR-34 induction, primary screen, imaging, A549 dox-inducible miR-34, nuclei and caspase counts (AID 1347080;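 active = compounds whose cell count with miR-34 switched on is under 0.7 times the count with it off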); settings: A549 miR-34 inducible, Hoechst nuclei count, 48 h; stronger effect = lower value; cell number ratio, induced over uninduced
[5] = phospholipid biosynthesis inhibitors in animal cells, primary screen, cell-based, LOPAC library, screen 4 (AID 1347384); settings: phospholipid biosynthesis inhibition screen, at 10 µM
[6] = antimalarial activity against Dd2 strain (AID 2302;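 active = growth inhibition above 50% at the single 2 µM test dose, taken to imply half-maximal potency below 2 µM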;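 also: 0% = DMSO untreated growth and 100% = chloroquine plus artemisinin killed control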); settings: P. falciparum Dd2 in RBCs, LDH growth readout, 72 h; at 2 µM; stronger effect = higher value
[7] = HepG2 cytotoxicity, primary screen, cytotoxicity control for P. falciparum antimalarial project, cell-based, ATP luminescence (AID 2303;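 active = inhibition above 50%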;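 also: 0% = DMSO wells and 100% = digitonin-killed cells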); settings: HepG2 viability, 24-48 h, at 10 µM, stronger effect = higher value
[8] = molecular target: L-lactate dehydrogenase (Plasmodium falciparum (isolate CDC / Honduras)) (UniProt Q27743); assay: PfLDH activity inhibition – cell lysate, 3D7 strain, counter-screen for P. falciparum growth inhibition project (AID 2304);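 also: 0% = vehicle and 100% = reference inhibitor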; settings: P. falciparum 3D7 crude extract, LDH APAD/NBT absorbance; at 2 µM; stronger effect = higher value
[9] = inhibition of 3D7 malaria parasite growth – strain 3D7 (AID 2306);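 also: 0% = DMSO wells and 100% = chloroquine plus artemisinin control wells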; settings: P. falciparum 3D7 erythrocytic growth, LDH absorbance, 72 h; at 2 µM; stronger effect = higher value
[10] = molecular target: Calcium-dependent protein kinase 1 (Plasmodium falciparum (isolate 3D7)) (UniProt P62344); assay: PfCDPK1 kinase inhibitors, biochemical, TCAMS library (AID 1159585; cut-off not given, nearly all actives have IC50 up to about 0.98 µM;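 also: inhibitors leave more ATP so luminescence rises with inhibition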); settings: recombinant PfCDPK1, Kinase-Glo ATP depletion luminescence
[11] = molecular target: Plasmodium falciparum protein kinase 6 (PK6, PF3D7_1337100) (UniProt Q8IDW1); assay: PfPK6 kinase inhibitors, biochemical, TCAMS library (AID 1159586); settings: recombinant PfPK6, Kinase-Glo ATP depletion luminescence
[12] = molecular target: Protein kinase 7 (PK7), Plasmodium falciparum 3D7 (PF3D7_0213400) (UniProt Q7YTF7); assay: inhibition of Plasmodium PK7 catalytic activity – biochemical, TCAMS antimalarial set, Kinase-Glo luminescence (AID 1159587); settings: recombinant PfPK7, Kinase-Glo ATP depletion luminescence
[13] = molecular target: Calcium-dependent protein kinase 4 (Plasmodium falciparum (isolate 3D7)) (UniProt Q8IBS5); assay: PfCDPK4 kinase inhibitors, biochemical, TCAMS library (AID 1159588; cut-off not given, nearly all actives have IC50 up to about 0.91 µM); settings: recombinant PfCDPK4, Kinase-Glo ATP depletion luminescence
Calcium-dependent protein kinase 4 (Plasmodium falciparum (isolate 3D7)), sequence (Q8IBS5 whole entry, looked up): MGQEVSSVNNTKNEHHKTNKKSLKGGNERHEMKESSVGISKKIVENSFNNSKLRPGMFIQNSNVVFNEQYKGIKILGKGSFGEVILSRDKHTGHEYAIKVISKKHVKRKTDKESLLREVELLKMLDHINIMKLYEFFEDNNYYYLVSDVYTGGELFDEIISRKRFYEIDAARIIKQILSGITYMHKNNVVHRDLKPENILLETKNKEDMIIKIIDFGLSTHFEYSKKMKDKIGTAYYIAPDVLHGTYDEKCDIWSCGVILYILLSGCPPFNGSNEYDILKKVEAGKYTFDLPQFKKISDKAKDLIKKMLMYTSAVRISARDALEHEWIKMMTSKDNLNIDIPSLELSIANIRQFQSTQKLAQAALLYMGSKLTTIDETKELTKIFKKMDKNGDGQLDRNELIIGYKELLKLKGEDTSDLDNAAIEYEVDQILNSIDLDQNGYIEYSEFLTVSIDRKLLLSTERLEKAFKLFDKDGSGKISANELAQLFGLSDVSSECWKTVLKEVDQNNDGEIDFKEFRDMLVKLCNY

Plasmodium falciparum protein kinase 6 (PK6, PF3D7_1337100), sequence (Q8IDW1 1-305): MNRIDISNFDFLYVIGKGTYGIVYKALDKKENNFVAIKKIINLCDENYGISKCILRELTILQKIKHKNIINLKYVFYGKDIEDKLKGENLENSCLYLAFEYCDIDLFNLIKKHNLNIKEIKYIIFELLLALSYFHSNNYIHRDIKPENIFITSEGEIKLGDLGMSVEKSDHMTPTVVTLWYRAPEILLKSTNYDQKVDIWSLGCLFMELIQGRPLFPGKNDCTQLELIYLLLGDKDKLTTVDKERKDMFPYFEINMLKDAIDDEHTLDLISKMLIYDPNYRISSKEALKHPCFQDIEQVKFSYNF
L-lactate dehydrogenase (Plasmodium falciparum (isolate CDC / Honduras)), sequence (Q27743 whole entry, looked up): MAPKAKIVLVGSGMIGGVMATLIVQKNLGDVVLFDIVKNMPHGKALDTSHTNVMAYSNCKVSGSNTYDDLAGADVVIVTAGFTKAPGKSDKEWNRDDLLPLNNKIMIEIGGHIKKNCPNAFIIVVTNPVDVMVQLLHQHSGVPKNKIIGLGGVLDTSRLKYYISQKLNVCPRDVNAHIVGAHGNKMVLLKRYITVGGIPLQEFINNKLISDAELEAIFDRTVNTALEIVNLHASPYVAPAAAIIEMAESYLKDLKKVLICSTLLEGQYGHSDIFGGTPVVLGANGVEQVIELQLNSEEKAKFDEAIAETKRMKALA
Calcium-dependent protein kinase 1 (Plasmodium falciparum (isolate 3D7)), sequence (P62344 whole entry, looked up): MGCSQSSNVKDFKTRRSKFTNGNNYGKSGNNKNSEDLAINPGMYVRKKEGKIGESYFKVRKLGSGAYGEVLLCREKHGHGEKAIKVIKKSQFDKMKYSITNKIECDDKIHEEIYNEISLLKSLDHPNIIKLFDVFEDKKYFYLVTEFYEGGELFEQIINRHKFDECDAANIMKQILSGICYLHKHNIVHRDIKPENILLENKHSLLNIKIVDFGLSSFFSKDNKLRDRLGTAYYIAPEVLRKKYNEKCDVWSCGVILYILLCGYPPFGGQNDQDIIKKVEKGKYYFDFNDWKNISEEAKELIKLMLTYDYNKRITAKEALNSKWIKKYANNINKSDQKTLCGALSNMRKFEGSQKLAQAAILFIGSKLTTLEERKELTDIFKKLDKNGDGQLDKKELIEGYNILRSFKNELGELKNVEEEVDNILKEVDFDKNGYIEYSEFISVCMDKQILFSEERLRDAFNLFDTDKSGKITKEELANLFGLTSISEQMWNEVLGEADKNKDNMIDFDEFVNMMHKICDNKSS
Protein kinase 7 (PK7), Plasmodium falciparum 3D7 (PF3D7_0213400), sequence (Q7YTF7 1-343): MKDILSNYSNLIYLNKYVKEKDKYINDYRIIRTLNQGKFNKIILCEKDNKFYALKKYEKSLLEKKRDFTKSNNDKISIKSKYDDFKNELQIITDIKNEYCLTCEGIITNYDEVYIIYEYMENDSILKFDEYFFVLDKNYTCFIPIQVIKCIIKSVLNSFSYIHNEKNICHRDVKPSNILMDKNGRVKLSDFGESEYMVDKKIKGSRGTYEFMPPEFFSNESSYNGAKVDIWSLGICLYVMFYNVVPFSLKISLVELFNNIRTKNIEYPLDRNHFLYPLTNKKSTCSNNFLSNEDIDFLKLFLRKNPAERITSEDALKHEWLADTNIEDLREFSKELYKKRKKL

NNCc1cccc(O)c1
inactive: period change [1] -0.07 h

COC(=O)/C=C/C(=O)N[C@@H]1CC[C@@]2(O)[C@H]3Cc4ccc(O)c5c4[C@@]2(CCN3CC2CC2)[C@H]1O5
inactive: remaining activity [2] 109% | z-score [3] -0.405

COc1cc2c(cc1O)C[C@H]1c3c(cc(O)c(OC)c3-2)CCN1C
inactive: fold change [4] 0.885

C[C@H]1CC[C@]2(NC1)O[C@H]1C[C@H]3[C@@H]4CC[C@H]5C[C@@H](O)CC[C@]5(C)[C@H]4CC[C@]3(C)[C@H]1[C@@H]2C
inactive: fold change [4] 0.873

CC(=O)OCC1=C(C(=O)O)N2C(=O)[C@@H](NC(=O)CCC[C@@H](N)C(=O)O)[C@H]2SC1
inactive: outcome [5]

CCCN(CC(=O)NCCc1ccccc1)c1ccc(C#N)c2ccccc12
active: growth inhibition [9] 92%
inactive: growth inhibition [6] 39% | inhibition [7] 8% | inhibition [8] -5% | outcome [10] | outcome [11] | outcome [12] | outcome [13]

CCC(C)CN1CCC(N(C)c2cc(NC(=O)c3ccc(F)cc3)ccn2)CC1 (centres undefined)
inactive: growth inhibition [6] 32% | inhibition [7] 4% | inhibition [8] -5% | outcome [10] | outcome [11] | outcome [12] | outcome [13]
active: growth inhibition [9] 93%

c1ccc(C(OCCC2CCN(Cc3cccnc3)CC2)c2ccccc2)cc1
inactive: inhibition [7] 12% | inhibition [8] 5% | outcome [10] | outcome [11] | outcome [12] | outcome [13]
active: growth inhibition [6] 98% | growth inhibition [9] 99%

CC(Cc1ccc(OCCCCOc2ccccc2)cc1)NCCCn1ccnc1 (centres undefined)
active: growth inhibition [6] 101% | inhibition [7] 100% | growth inhibition [9] 101%
inactive: inhibition [8] 0% | outcome [10] | outcome [11] | outcome [12] | outcome [13]

CC(C)CNCc1cccc(-c2ccccc2CN(C(=O)Nc2ccccc2)C2CCN(Cc3ccccc3)CC2)c1
inactive: inhibition [7] 36% | inhibition [8] -2% | outcome [10] | outcome [11] | outcome [12] | outcome [13]
active: growth inhibition [6] 68% | growth inhibition [9] 100%

COc1ccc(C(=O)[C@H]2C[C@@H]2CN2CC=C(c3c(C)[nH]c4ccccc34)CC2)cc1
active: growth inhibition [6] 94% | growth inhibition [9] 96%
inactive: inhibition [7] 16% | inhibition [8] -6% | outcome [10] | outcome [11] | outcome [12] | outcome [13]

O=C(/C=C/c1cccc2ccccc12)NC1CCC(CN2CCC(c3c[nH]c4ccccc34)CC2)CC1 (centres undefined)
inactive: inhibition [8] 5% and -3% | outcome [10] | outcome [11] | outcome [12] | outcome [13]
active: growth inhibition [6] 66% and 72% | growth inhibition [9] 101% and 100%
45% (inactive) and 53% (active): inhibition [7]

CC(Cc1ccc(OCCCCOc2ccccc2)cc1)NCCCc1nc2ccccc2[nH]1 (centres undefined)
inactive: inhibition [8] 3% | outcome [10] | outcome [11] | outcome [12] | outcome [13]
active: growth inhibition [6] 67% | inhibition [7] 99% | growth inhibition [9] 97%

CNC(=O)c1ccc2[nH]cc(C3CCN(CC4CCC(NC(=O)/C=C/c5ccc(Cl)c(Cl)c5)CC4)CC3)c2c1 (centres undefined)
active: growth inhibition [6] 90% | growth inhibition [9] 100%
inactive: inhibition [7] -1% | inhibition [8] -7% | outcome [10] | outcome [11] | outcome [12] | outcome [13]

O=C(C=C1c2ccccc2-c2ccccc21)NC1CCC(CN2CCC(c3c[nH]c4ccccc34)CC2)CC1 (centres undefined)
21% (inactive) and 54% (active): inhibition [7]
active: growth inhibition [6] 64% and 67% | growth inhibition [9] 102% and 99%
inactive: inhibition [8] 4% and 1% | outcome [10] | outcome [11] | outcome [12] | outcome [13]

FC(F)(F)c1ccc(NC(=S)NC2CCC(CN3CCC(c4c[nH]c5ccccc45)CC3)CC2)cc1 (centres undefined)
active: growth inhibition [6] 99% and 100% | inhibition [7] 65% and 92% | growth inhibition [9] 100% and 101%
inactive: inhibition [8] 2% and -1% | outcome [10] | outcome [11] | outcome [12] | outcome [13]

COc1ccc2nc(-c3ccc(F)cc3)cc([C@@H](O)[C@@H]3C[C@@H]4CCN3CC4C=NO)c2c1 (some centres undefined)
inactive: inhibition [7] 14% | inhibition [8] -2% | outcome [10] | outcome [11] | outcome [12] | outcome [13]
active: growth inhibition [6] 94% | growth inhibition [9] 100%

COc1cc(CN2CCN(c3ccnc(N(C)C4CCN(C)CC4)n3)CC2)cc(Cl)c1O
active: growth inhibition [6] 63% | growth inhibition [9] 94%
inactive: inhibition [7] 11% | inhibition [8] -5% | outcome [10] | outcome [11] | outcome [12] | outcome [13]

CC[C@H]1CN2CC[C@H]1C[C@H]2[C@H](O)c1ccnc2ccc(OC)cc12
inactive: inhibition [7] -8% | inhibition [8] -4% | outcome [10] | outcome [11] | outcome [12] | outcome [13]
active: growth inhibition [6] 62% | growth inhibition [9] 100%

CCCc1cc(O)c2c3c(c(=O)oc2c1)CN(C)CC3
active: growth inhibition [6] 50% | growth inhibition [9] 98%
inactive: inhibition [7] 12% | inhibition [8] 0% | outcome [10] | outcome [11] | outcome [12] | outcome [13]

COC(=O)c1ccc(CC(C)NCC(O)c2cccc(Br)c2)cc1 (centres undefined)
active: growth inhibition [6] 88% | growth inhibition [9] 99%
inactive: inhibition [7] -6% | inhibition [8] -2% | outcome [10] | outcome [11] | outcome [12] | outcome [13]
